The nature of experiment [1]: NCI Yeast Anticancer Drug Screen. Data for the rad50 strain (AID 155).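 Also: 0% = growth of vehicle-only cultures of the same strain.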 The note with it: S. cerevisiae rad50 strain growth inhibition, active compounds read high. The method, boiled down:
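Relative growth inhibition (compound vs vehicle) was measured in yeast with a defined repair-gene alteration.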

Experiment [2] is described as follows: NCI Yeast Anticancer Drug Screen. Data for the mec2-1 strain (AID 157). The settings on record: S. cerevisiae mec2-1 strain, active compounds read high. The method, boiled down:
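Readout is yeast growth inhibition, normalised to vehicle-treated controls, in the mec2-1 strain exposed to compound.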

Experiment [3] can be described thus: NCI Yeast Anticancer Drug Screen. Data for the sgs1 mgt1 strain (AID 161).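 Also: 0% = growth of cultures given vehicle only.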 The settings on record: S. cerevisiae sgs1 mgt1 strain, active compounds read high. The method, boiled down:
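Percent growth inhibition was derived by comparing compound-exposed mutant yeast with vehicle-exposed cultures. The strain carries alterations in DNA damage repair.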

Experiment [4] in a line: NCI Yeast Anticancer Drug Screen. Data for the cln2 rad14 strain (AID 165).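 Also: 0% = growth equal to vehicle treated cultures.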 The settings on record: S. cerevisiae cln2 rad14 strain, active compounds read high. The procedure, abridged: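 Relative to vehicle controls, growth inhibition of compound-treated cln2 rad14 yeast was recorded.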
Experiment [5] is described as follows: NCI Yeast Anticancer Drug Screen. Data for the bub3 strain (AID 167). The settings on record: S. cerevisiae bub3 mutant strain, active compounds read high. The method, boiled down: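 Screening used yeast with an engineered genetic alteration affecting cell cycle control. Compound-exposed cultures were compared with vehicle cultures, and reduced growth was taken as inhibition.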

Experiment [6] can be described thus: NCI Yeast Anticancer Drug Screen. Data for the mlh1 rad18 strain (AID 175). The note with it: S. cerevisiae mlh1 rad18 strain growth inhibition, active compounds read high. The method, boiled down: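 Test agents were incubated with a yeast strain of defined genotype (DNA damage repair defect). Inhibition of growth was derived by comparison with vehicle-exposed cultures.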

Where [7] appears, read: at 5.0 µM (retest, dose inferred, filed as 0.5).
Where [8] appears, read: at 50.0 µM (retest, dose inferred, filed as 5.0).

Structures are written as SMILES. About 79,000 compounds went through this panel and 15% of them were active in at least one assay; those are over-represented in the sample as a whole. Unmarked numbers belong to inactive results. Active and inactive are the calls of the source. Rule as the data show it: active = growth inhibition above about 70%; inactive = the rest.

For `O=C1/C(=C\c2ccc(Cl)cc2Cl)Sc2scc(-c3cccc([N+](=O)[O-])c3)[n+]21`, the growth inhibition in experiment [1] (setting [7]) was 17%; in experiment [1] (setting [8]) it was 98% (active); in experiment [1] (at 50.0 µM) it was 85.6% (active); in experiment [2] (setting [7]) it was 36%; in experiment [2] (setting [8]), 99% (active); in experiment [2] (at 50.0 µM) it was 86.1% (active). In addition, the growth inhibition in experiment [3] (setting [7]) is 69%; in experiment [3] (setting [8]) it was 98% (active); in experiment [3] (at 50.0 µM), 89.9% (active); in experiment [4] (setting [7]), 28%; in experiment [4] (setting [8]), 97% (active); in experiment [4] (at 50.0 µM), 88.5% (active). Also, the growth inhibition is 96% (active) in experiment [5] (setting [7]); 97% (active) in experiment [5] (setting [8]); 85.5% (active) in experiment [5] (at 50.0 µM); 23% in experiment [6] (setting [7]); 99% (active) in experiment [6] (setting [8]); 90.9% (active) in experiment [6] (at 50.0 µM).

Consider `O=C(OC1=C(Br)C(=O)c2ccccc2C1=O)c1ccccc1`, for which the growth inhibition in experiment [1] (setting [7]) is 13%; in experiment [1] (setting [8]), 99% (active); in experiment [1] (at 50.0 µM), 74.5% (active); in experiment [2] (setting [7]), 31%; in experiment [2] (setting [8]), 99% (active); in experiment [2] (at 50.0 µM) it was 60.2%. The growth inhibition in experiment [3] (setting [7]) is 32%; in experiment [3] (setting [8]), 98% (active); in experiment [3] (at 50.0 µM) it was 66.3%; in experiment [4] (setting [7]), 4%; in experiment [4] (setting [8]), 58%; in experiment [4] (at 50.0 µM), -17%. Besides, the growth inhibition is 12% in experiment [5] (setting [7]); 89% (active) in experiment [5] (setting [8]); 12.1% in experiment [5] (at 50.0 µM); 38% in experiment [6] (setting [7]); 98% (active) in experiment [6] (setting [8]); 51.2% in experiment [6] (at 50.0 µM).

Regarding `O=C(OC1C2CCC2C2CC21)c1cc([N+](=O)[O-])cc([N+](=O)[O-])c1` (stereo not given), the growth inhibition in experiment [1] (setting [7]) is -9%; in experiment [1] (setting [8]), 97% (active); in experiment [1] (at 50.0 µM), 10.9%; in experiment [2] (setting [7]), 4%; in experiment [2] (setting [8]), 99% (active); in experiment [2] (at 50.0 µM), 98.1% (active). Moreover, the growth inhibition in experiment [3] (setting [7]) was 32%; in experiment [3] (setting [8]), 99% (active); in experiment [3] (at 50.0 µM), 13%; in experiment [4] (setting [7]), 3%; in experiment [4] (setting [8]), 98% (active); in experiment [4] (at 50.0 µM), 97.8% (active). Moreover, the growth inhibition was 6% in experiment [5] (setting [7]); 98% (active) in experiment [5] (setting [8]); 62.2% in experiment [5] (at 50.0 µM); 42% in experiment [6] (setting [7]); 99% (active) in experiment [6] (setting [8]); 58.9% in experiment [6] (at 50.0 µM).

Turning to `Cc1cc2c(cc1C)[n+]([O-])c(-c1c(Cl)cccc1Cl)c(N)[n+]2[O-]`, the growth inhibition in experiment [1] (setting [7]) is 13%; in experiment [1] (setting [8]), 88% (active); in experiment [1] (at 50.0 µM), 82.5% (active); in experiment [2] (setting [7]), 27%; in experiment [2] (setting [8]), 98% (active); in experiment [2] (at 50.0 µM) it was 45.2%. The growth inhibition in experiment [3] (setting [7]) is 40%; in experiment [3] (setting [8]) it was 100% (active); in experiment [3] (at 50.0 µM) it was 79.4% (active); in experiment [4] (setting [7]), 18%; in experiment [4] (setting [8]) it was 77% (active); in experiment [4] (at 50.0 µM) it was 69%. Besides, the growth inhibition is 56% in experiment [5] (setting [7]); 99% (active) in experiment [5] (setting [8]); 93.5% (active) in experiment [5] (at 50.0 µM); 45% in experiment [6] (setting [7]); 98% (active) in experiment [6] (setting [8]); 93.7% (active) in experiment [6] (at 50.0 µM).

Turning to `CC(=O)Nc1ccc(-c2nnc(SCC(=O)Nc3cccc(Cl)c3)o2)cc1`, the growth inhibition in experiment [1] (setting [7]) is 14%; in experiment [1] (setting [8]) it was 45%; in experiment [1] (at 50.0 µM), 22.2%; in experiment [2] (setting [7]), 1%; in experiment [2] (setting [8]), 39%; in experiment [2] (at 50.0 µM), 15.6%. The growth inhibition is 10% in experiment [3] (setting [7]); 33% in experiment [3] (setting [8]); 55.6% in experiment [3] (at 50.0 µM); 15% in experiment [4] (setting [7]); 49% in experiment [4] (setting [8]); -33.8% in experiment [4] (at 50.0 µM). In addition, the growth inhibition in experiment [5] (setting [7]) was 8%; in experiment [5] (setting [8]), 56%; in experiment [5] (at 50.0 µM), 73.7% (active); in experiment [6] (setting [7]), 2%; in experiment [6] (setting [8]), 71% (active); in experiment [6] (at 50.0 µM) it was 28.7%.

`Cn1c2ccccc2c2cc3cnccc3cc21`: the growth inhibition in experiment [1] (setting [7]) is -98%; in experiment [1] (setting [8]), 95% (active); in experiment [1] (at 50.0 µM) it was 98.5% (active); in experiment [2] (setting [7]), -50%; in experiment [2] (setting [8]), 73% (active); in experiment [2] (at 50.0 µM), 96.4% (active). Moreover, the growth inhibition in experiment [3] (setting [7]) is -57%; in experiment [3] (setting [8]), 82% (active); in experiment [3] (at 50.0 µM), 92.6% (active); in experiment [4] (setting [7]), -55%; in experiment [4] (setting [8]), 88% (active); in experiment [4] (at 50.0 µM) it was 96.3% (active). Moreover, the growth inhibition in experiment [5] (setting [7]) was -68%; in experiment [5] (setting [8]), 89% (active); in experiment [5] (at 50.0 µM) it was 90.8% (active); in experiment [6] (setting [7]), -164%; in experiment [6] (setting [8]) it was 93% (active); in experiment [6] (at 50.0 µM) it was 98.7% (active).

Consider `CCCCN(CCCC)CCCCCCNc1cc(OC)cc2cccnc12`, for which the growth inhibition in experiment [1] (setting [7]) was 4%; in experiment [1] (setting [8]), 32%; in experiment [1] (at 50.0 µM), 98.2% (active); in experiment [2] (setting [7]), 1%; in experiment [2] (setting [8]) it was 14%; in experiment [2] (at 50.0 µM), 98.6% (active). In addition, the growth inhibition in experiment [3] (setting [7]) is 3%; in experiment [3] (setting [8]) it was 13%; in experiment [3] (at 50.0 µM), 99% (active); in experiment [4] (setting [7]), 5%; in experiment [4] (setting [8]), 39%; in experiment [4] (at 50.0 µM) it was 98.1% (active). The growth inhibition in experiment [5] (setting [7]) was 9%; in experiment [5] (setting [8]) it was 30%; in experiment [5] (at 50.0 µM), 99% (active); in experiment [6] (setting [7]), -4%; in experiment [6] (setting [8]) it was 9%; in experiment [6] (at 50.0 µM), 98.7% (active).

As for `CC1(C)CNCC(C)(OCc2ccccc2)C(=O)NC(C)(C)CNCC(C)(OCc2ccccc2)C(=O)N1` (stereo not given), the growth inhibition in experiment [1] (setting [7]) was -6%; in experiment [1] (setting [8]), -19%; in experiment [1] (at 50.0 µM), -1.9%; in experiment [2] (setting [7]), -15%; in experiment [2] (setting [8]) it was -8%; in experiment [2] (at 50.0 µM) it was -3.4%. Also, the growth inhibition is -8% in experiment [3] (setting [7]); 7% in experiment [3] (setting [8]); -20.9% in experiment [3] (at 50.0 µM); -15% in experiment [4] (setting [7]); -5% in experiment [4] (setting [8]); 31.5% in experiment [4] (at 50.0 µM). The growth inhibition in experiment [5] (setting [7]) is -10%; in experiment [5] (setting [8]), 3%; in experiment [5] (at 50.0 µM), -68.2%; in experiment [6] (setting [7]), -10%; in experiment [6] (setting [8]) it was 6%; in experiment [6] (at 50.0 µM), -10.4%.

With `O=c1ncccn1[C@@H]1O[C@H](CO)[C@H](O)C1O` (stereo not given in full), the growth inhibition in experiment [1] (setting [7]) is 21%; in experiment [1] (setting [8]), 22%; in experiment [1] (at 50.0 µM), 64.3%; in experiment [2] (setting [7]) it was 13%; in experiment [2] (setting [8]), 12%; in experiment [2] (at 50.0 µM) it was 28.4%. The growth inhibition in experiment [3] (setting [7]) was 15%; in experiment [3] (setting [8]) it was 12%; in experiment [3] (at 50.0 µM), 4.15%; in experiment [4] (setting [7]), 10%; in experiment [4] (setting [8]), 12%; in experiment [4] (at 50.0 µM), 10.8%. In addition, the growth inhibition in experiment [5] (setting [7]) was 23%; in experiment [5] (setting [8]), 10%; in experiment [5] (at 50.0 µM) it was -5.75%; in experiment [6] (setting [7]), 7%; in experiment [6] (setting [8]) it was 31%; in experiment [6] (at 50.0 µM) it was -9.3%.

In the case of `O=[N+]([O-])c1cccc(C=Nc2ccccc2O)c1`, the growth inhibition is 22% in experiment [1] (setting [7]); 34% in experiment [1] (setting [8]); 63.1% in experiment [1] (at 50.0 µM); 12% in experiment [2] (setting [7]); 31% in experiment [2] (setting [8]); 41.8% in experiment [2] (at 50.0 µM). Further, the growth inhibition is 13% in experiment [3] (setting [7]); 35% in experiment [3] (setting [8]); 52.7% in experiment [3] (at 50.0 µM); -4% in experiment [4] (setting [7]); 7% in experiment [4] (setting [8]); 17.6% in experiment [4] (at 50.0 µM). Moreover, the growth inhibition was 23% in experiment [5] (setting [7]); 82% (active) in experiment [5] (setting [8]); 76% (active) in experiment [5] (at 50.0 µM); 24% in experiment [6] (setting [7]); 48% in experiment [6] (setting [8]); 70.8% (active) in experiment [6] (at 50.0 µM).

The values above are taken from PubChem BioAssay (NCI).
